The subject of test [1] is Zika virus NS2B-NS3 protease (linked construct). As to the kind of experiment: Primary screen NINDS Rhodamine qHTS for Zika virus inhibitors (AID 1347160). Further: on the % scale 0 is the no-effect control and ±100 the full control effect; nearly all actives have a fitted effect of over 55% in size. An outline of the steps:
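Enzyme (25 nM, linked NS2B-NS3) was preincubated 15 min with compound in 10 mM Tris-HCl pH 8.0, 0.01% Tween 20. Rhodamine110 substrate (1.5 microM) was then added and fluorescence read at start and after 15 min.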
Background: In qHTS, concentration-response curves come from the screen itself.

A short description of test [2]: qHTS to identify inhibitors of the type 1 interferon - major histocompatibility complex class I in skeletal muscle: primary screen against the NCATS Mechanism Interrogation Plate v5.0 (MIPE) Libary (AID 1347411). Further: potency means the concentration at half of the fitted maximal effect; nearly all actives have a fitted effect of over 65% in size. An outline of the steps:
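HLA-B HiBit myoblasts, dexamethasone-free medium + 4 ng/ml IFN-b, 24 h compound, 11-pt 1:3 from 46 uM final. Readout: Nano-Glo HiBiT lytic luminescence after 10 min lysis, RT.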

Test [3] has as its target Calcium and integrin-binding protein 1 (Homo sapiens) (UniProt Q99828). Description: Primary qHTS for Identification of Calcium Integrin Binding Protein 1 (CIB1) Competitor (AID 1508620).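 Further: GST tagged CIB1 binding a fluorescein labelled alphaIIb integrin peptide tracer; top concentration of the series differs between compounds; on the % scale 0 is the no-effect control and ±100 the full control effect.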 An outline of the steps: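 CIB1-GST (1 uM final) and compound incubated 15 min at room temperature before adding FITC-alphaIIb peptide tracer (100 nM final). Competition for binding read by fluorescence polarization (ex 480, em 540) after another 15 min at room temperature.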

The nature of test [4]: Cytotoxicity counterscreen for inhibitors of SARS-CoV-2 cell entry (AID 1645845; calls by dose curve; further: potency means the concentration at half of the fitted maximal effect; nearly all actives have a fitted effect of over 50% in size). An outline of the steps:
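ATP-content luminescence (ATPLite 1step, 15 min RT) read after 48 h compound exposure of Expi293F cells stably expressing human ACE2; normalized to cells-only wells and media-only wells.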

Test [5] can be described thus: Primary qHTS for inhibitors of nuclear receptor binding SET domain protein 2 (NSD2) in an isogenic RCH-ACV NSD2 p.E1099K mutant (9B) (AID 1645876). Further: potency means the concentration at half of the fitted maximal effect; nearly all actives have a fitted effect of over 70% in size.
Test [6] is described as follows: Primary qHTS for inhibitors of nuclear receptor binding SET domain protein 2 (NSD2) in an RCH-ACV wild type WT cells (2C) (AID 1645877). Further: potency means the concentration at half of the fitted maximal effect; nearly all actives have a fitted effect of over 70% in size.
Test [7] can be described thus: NCATS anti-infectives library activity on HEK293 viability as a counter-qHTS vs the C. elegans viability qHTS (AID 1745854). Further: potency means the concentration at half of the fitted maximal effect. An outline of the steps:
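CellTiter-Glo luminescence, read on a CCD imager, scored viability of HEK293 cells after 24 hr compound exposure at 37C. Library tested in several concentrations, 1:5 steps, up to 41.7 uM; digitonin served as control.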

Test [8] can be described thus: NCATS anti-infectives library activity on the primary C. elegans qHTS viability assay (AID 1745855; calls by dose curve; further: potency means the concentration at half of the fitted maximal effect). An outline of the steps: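 Titration-based screen in worms: eggs hatched overnight in M9, L1 larvae fed TOP10 capsules in S medium with compound, incubated 21 °C for 7 days; fluorescent objects gated by size and intensity at days 0, 3 and 7.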
For test [9], the target named is Phospholipid hydroperoxide glutathione peroxidase GPX4 (Homo sapiens) (UniProt P36969). Description: Primary qHTS Assay for Inhibitors of Recombinant Selenoprotein Glutathione Peroxidase 4 (GPX4) (AID 1845192). Further: on the % scale 0 is the no-effect control and ±100 the full control effect; nearly all actives have a fitted effect of over 65% in size. An outline of the steps: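 NADPH consumption followed by fluorescence at 340/450 nm, t=0 and after 15 min at room temperature. Reaction started with cumene hydroperoxide (0.5 mM final) after 30 min compound–GPX4 preincubation; final 200 nM GPX4, 100 nM GR, 1 mM GSH, 0.5 mM NADPH.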
Sequence of Phospholipid hydroperoxide glutathione peroxidase GPX4 (Homo sapiens) (P36969 whole entry, looked up): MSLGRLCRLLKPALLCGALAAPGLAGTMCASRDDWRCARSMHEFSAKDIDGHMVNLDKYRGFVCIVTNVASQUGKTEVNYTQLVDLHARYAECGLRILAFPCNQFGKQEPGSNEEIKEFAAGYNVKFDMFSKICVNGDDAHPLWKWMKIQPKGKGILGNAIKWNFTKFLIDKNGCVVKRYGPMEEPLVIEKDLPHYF

The target in test [10] is Luciferin 4-monooxygenase (Photinus pyralis) (UniProt P08659). As to the kind of experiment: Primary firefly luciferase (FLuc) qHTS assay for identification of artifact compounds. (AID 1845220). Further: nearly all actives have a fitted effect of over 60% in size. To be noted: outcome: dose series up to 54.1 µM unless noted. An outline of the steps: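 FLuc 10 nM; luciferin 10 uM; ATP 10 uM; Tris-acetate pH 7.6, Mg-acetate 10 mM; 15 min RT preincubation; 5 min reaction; luminescence.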

A short description of test [11]: Primary fluorescence-based thiol-reactive (MSTI) qHTS assay for identification of artifact compounds. (AID 1845221).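 Further: thiol-reactive compounds lower the probe fluorescence signal; nearly all actives have a fitted effect of over 65% in size.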 An outline of the steps: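 qHTS titration of compound; 4 uM MSTI, PBS pH 7.4, 2% DMSO; 1 h RT, dark; fluorescence 525/598 nm; normalized to Acetyl-MSTI and MSTI; 4-parameter Hill fit.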
For test [12], the system named is Nanoluciferase (engineered Oplophorus gracilirostris luciferase). As to the kind of experiment: Primary Nanoluciferase (NLuc) qHTS assay for identification of artifact compounds. (AID 1845222).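 Further: NLuc secreted into diluted conditioned medium of S16 cells; 0% = DMSO and -100% = no enzyme.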 An outline of the steps:
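NLuc from S16 cell medium (1:55) plus test compounds, 15 min, room temperature. Luminescence after Nano-Glo (1:100) addition, 5 min.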

Test [13] in a line: Primary redox qHTS assay for identification of artifact compounds. (AID 1845223).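 Further: 0% = DMSO and 100% = reference compound.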 An outline of the steps:
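Redox-cycling detection via DTT (250 uM final) oxidation coupled to Amplex Red (25 uM)/HRP (250 mU/mL) in HBSS. 15 min preincubation plus 30 min after DTT, room temperature. Ex/Em 525/598 nm; 4-parameter Hill fit against DMSO and 10 uM DA3003.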

The nature of test [14]: qHTS drug screen for cell cycle checkpoint inhibitors in PARPi-resistant BRCA-mutant ovarian cancer cell lines. (AID 1963452; calls by dose curve). Conditions: PEO1/OlaR viability, CellTiter-Glo luminescence, 96 h, stronger effect = lower value. An outline of the steps:
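PEO1, PEO4 and PEO1/OlaR ovarian cancer cells, 600 per well, exposed 96 h at 37C to a dilution series. Viability read by CellTiter-Glo luminescence, normalized to DMSO and empty wells; activity summarized as Z-AUC.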

The test system of test [15] is HEK293. As to the kind of experiment: Cytotoxic Profiling of Annotated Libraries Using Quantitative High-Throughput Screening (AID 1296008). Further: on the % scale 0 is the no-effect control and ±100 the full control effect; nearly all actives have a fitted effect of over 60% in size. To be noted: Five cell lines viability, CellTiter-Glo ATP luminescence, 48-72 h; max response: stronger effect = lower value. An outline of the steps: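 Cytotoxicity was measured as CellTiter-Glo ATP luminescence, read after 10 min at room temperature. Compound treatment of the cells lasted 48 or 72 hr at 37 degrees Celsius in a qHTS format.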
In general terms: Cellular ATP, detected with luciferase, serves as a proxy for viable cell number.

The test system of test [16] is CASKI. Description: Primary qHTS to identify gynecologic anti-cancer compounds using libraries of approved drugs and bioactive compounds (AID 1345084). Further: on the % scale 0 is the no-effect control and ±100 the full control effect; nearly all actives have a fitted effect of over 55% in size. To be noted: Gynecologic cancer cell panel viability, ATPlite luminescence, 48 h; series mostly up to 57.5 µM. An outline of the steps: (§1)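 Cells, 1,000 per well, were allowed to settle for 16 h at 37 C before compound addition. Five concentrations were tested for 48 h, and viability was read by ATPlite luminescence after 15 min at room temperature.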

Test [17] deals with OV90. The description is as above. To be noted: Gynecologic cancer cell panel viability, ATPlite luminescence, 48 h; series mostly up to 57.5 µM. An outline of the steps:
as §1

The subject of test [18] is PA-1. Described as above. Conditions: Gynecologic cancer cell panel viability, ATPlite luminescence, 48 h; series mostly up to 57.5 µM. An outline of the steps: as §1
The subject of test [19] is Tov-21-G. The description is as above. To be noted: Gynecologic cancer cell panel viability, ATPlite luminescence, 48 h; series mostly up to 57.5 µM. An outline of the steps:
as §1

The structures appear in SMILES notation. Records with an inconclusive call do not appear. The source made the active and inactive calls. Unless noted, the call rests on the fitted dose curve; in most records, active means well fitted curve in the direction sought with a large enough effect; inconclusive means small, poorly fitted or top-dose-only effect, or another doubt; inactive means no such curve, though single readings can be large; an effect the other way counts as inactive or inconclusive.

Sequence of Calcium and integrin-binding protein 1 (Homo sapiens) (Q99828 whole entry, looked up): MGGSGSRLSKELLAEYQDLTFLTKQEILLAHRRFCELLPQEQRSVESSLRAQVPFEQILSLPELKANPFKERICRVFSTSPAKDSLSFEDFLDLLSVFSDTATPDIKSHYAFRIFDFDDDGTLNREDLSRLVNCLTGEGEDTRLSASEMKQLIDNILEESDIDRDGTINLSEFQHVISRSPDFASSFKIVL

In the case of `CC[C@H]1/C=C\C=C/C[C@@H](C)[C@H](O)[C@@](C)(O)C(=O)[C@@H](C)[C@H](O)[C@@H](C)C(=O)[C@@H](C)[C@H](O)[C@@H](C)/C=C\C(=O)O[C@@H]2[C@H](C)[C@H](CC1)O[C@]1(CC[C@H](C)[C@H](C[C@@H](C)O)O1)[C@H]2C`, the Potency entry in [1], in test [3], in [9], in test [11], in test [12] and in test [13] was “inactive” each time. Also, the Potency entry in test [16], in [17], in [18] and in test [19] was “inactive” in each case. Besides, the Potency in test [2] is 20.8 µM (active); in test [4], 20 µM (active); in [5], 0.742 µM (active); in test [6] it was 0.332 µM (active); in [7], 15.8 µM (active); in test [8] it was 5.78 µM (active). Further, the call in test [10] was inactive. Besides, the values for the Z-AUC in test [14], in [14] (measured here: PEO1 parental Z-AUC) and in test [14] (measured here: PEO4 Z-AUC) were 0.274 (inactive), -2.84 and -2.81, respectively. Besides, the max response in test [15] is -112% (inactive).

The values above are taken from PubChem BioAssay (NCATS).
